Data on 40 compounds can be found in PubChem BioAssay (NCATS).

Inconclusive results are not listed. Activity calls are given as the source filed them. The call rests on the fitted dose curve; in most records, active means well fitted cell-killing curve with a large enough effect; inconclusive means small, poorly fitted or top-dose-only effect; inactive means no such curve, though single readings can be large or run the other way.
Potency means the concentration at half of the fitted maximal effect.

This assay is described as follows: Quantitative High-Throughput drug screen in 47 multiple myeloma cell lines against the NCATS MIPE library collection: JIM3_ECACC cell viability assay (AID 1918963; further: nearly all actives have a fitted effect of over 35% in size). The settings on record: JIM3 myeloma viability, CellTiter-Glo ATP, 48 h; series mostly up to 45.8 µM. An excerpt:
PI: Beverly A. Mock Ph.D.
Laboratory of Cancer Biology and Genetics,
Center for Cancer Research, National Cancer Institute,
National Institute of Health, Bethesda, Maryland
Drug resistance and disease progression are common in multiple myeloma (MM) patients, underscoring the need for new therapeutic combinations. […] We hypothesized that effective combinations would reduce MYC expression and enhance p16 activity. […] These preclinical data identify potentially useful drug combinations for evaluation in drug-resistant MM and reveal potential mechanisms of combined drug sensitivity.
Described herein is the primary MIPE qHTS used to cherrypick compounds. Validated compounds were then further tested for potential synergistic activiy.
[1] Peat TJ, Gaikwad SM, Dubois W, Gyabaah-Kessie N, Zhang S, Gorjifard S, Phyo Z, Andres M, Hughitt VK, Simpson RM, Miller MA, Girvin AT, Taylor A, Williams D, D'Antonio N, Zhang Y, Rajagopalan A, Flietner E, Wilson K, Zhang X, Shinn P, Klumpp-Thomas C, McKnight C, Itkin Z, Chen L, Kazandijian D, Zhang J, Michalowski AM, Simmons JK, Keats J, Thomas CJ, Mock BA. Drug combinations identified by high-throughput screening promote cell cycle transition and upregulate Smad pathways in myeloma. Cancer Lett. 2023 Aug 1;568:216284. doi: 10.1016/j.canlet.2023.216284. Epub 2023 Jun 24. PMID: 37356470; PMCID: PMC10408729.
SEQUENCE No. (e.g., 1, 2, 3, etc.); […] (e.g., Cells, Incubation, Reagent, etc.); VALUE and DESCRIPTION.
1; Cells; 5 uL; white, solid bottom 1536-well Greiner assay plate.
2; Compounds; 23 nL; Kalypsis pin tool (Wako USA) equipped with a 1536-well pin head to transfer to the assay plates.
3; Incubation; 48 hours; 37C incubation.
4; Reagent;5uL; CellTiter Glo (Promega).
5; Detector; 425V; Luminescence; Viewlux PerkinElmer.
NOTES (numbers refer to Sequence numbers above)
1. The cell-based screening methods employed in this study were like those previously published. Briefly, the corresponding myeloma cell lines were screened in 1,536-well plates with 500 cells, 5-uL per well for inhibition of cell viability (assessed by measuring ATP levels with CellTiterGlo).
2. NCATS MIPE 4.0 library of approved and investigational drugs were added using the Kalypsis pin tool. Wells treated with DMSO only for 100% viability and media only wells for 0% viability were used as controls.
3. The assay plates were covered and incubated for 48 hours in a 37C, 5% CO2 incubator with controlled humidity.
4. After 48 hours, CellTilter-GloTM luminescent substrate mix (Promega) reagent was added to the assay plate and plates we incubated for 5 min at room temperature.
5. Signal was measured as median relative luminescence units on a ViewLux (PerkinElmer) multiplate reader.
[1] Heske CM, Davis MI, Baumgart JT, Wilson K, Gormally MV, Chen L, Zhang X, Ceribelli M, Duveau DY, Guha R, Ferrer M, Arnaldez FI, Ji J, Tran HL, Zhang Y, Mendoza A, Helman LJ, Thomas CJ. Matrix Screen Identifies Synergistic Combination of PARP Inhibitors and Nicotinamide Phosphoribosyltransferase (NAMPT) Inhibitors in Ewing Sarcoma. Clin Cancer Res. 2017 Dec 1;23(23):7301-7311. doi: 10.1158/1078-0432.CCR-17-1121. Epub 2017 Sep 12. PMID: 28899971; PMCID: PMC6636827.
In general terms: In ATP-based viability assays light output follows the ATP content of the culture.
For `Cc1cnc(Nc2ccc(F)cc2Cl)nc1-c1c[nH]c(C(=O)N[C@H](CO)c2cccc(Cl)c2)c1`, the Potency is 16.6 µM (active).

Turning to `CCCCCN(CCC12CC3CC(CC(C3)C1)C2)C(=O)NCCCc1ccncc1`, the Potency was 20.9 µM (active).

`Clc1cccc(-n2nnnc2NCc2ccccc2Oc2ccccn2)c1Cl`: the Potency entry was “inactive”.

For `CN1CCN(c2ccc3nc(-c4c(N)c5c(F)cccc5[nH]c4=O)[nH]c3c2)CC1`, the Potency is 13.2 µM (active).

Take `COc1cc2c(Oc3ccc(-c4cnc(Nc5ccc(F)cc5)n(C)c4=O)cc3F)ccnc2cc1OCCCN1CCOCC1`: the Potency is 5.9 µM (active).

On to `Cc1cccc(C=NNc2cc(N3CCOCC3)nc(OCCc3ccccn3)n2)c1`, for which the Potency is 2.35 µM (active).

As for `N#CCNC(=O)c1ccc(-c2ccnc(Nc3ccc(N4CCOCC4)cc3)n2)cc1`, the Potency is 13.2 µM (active).

Regarding `Cc1ccc(-c2ncn(-c3ccc(Nc4nccc(-c5cccc(N6CCOCC6)c5)n4)cc3)n2)cn1`, the Potency was 0.235 µM (active).

For the compound `Nc1ccccc1NC(=O)c1ccc(CNC(=O)OCc2cccnc2)cc1`, the Potency is 2.96 µM (active).

Regarding `COC(=O)c1ccc2c(C(=Nc3ccc(N(C)C(=O)CN4CCN(C)CC4)cc3)c3ccccc3)c(O)[nH]c2c1`, the Potency was 6.62 µM (active).

Turning to `Cc1nc2cnc3ccc(C#Cc4cccnc4)cc3c2n1-c1ccc(C(C)(C)C#N)cc1`, the Potency was 0.148 µM (active).

Consider `C=CC(=O)Nc1cc2c(Nc3ccc(F)c(Cl)c3)ncnc2cc1C#CC(C)(C)N1CCN(C)CC1`, for which the Potency was 1.66 µM (active).

In the case of `O=C1CCC[C@@H]2[C@H]3CCC[N+]4([O-])CCC[C@@H](CN12)[C@@H]34` (stereo not given in full), the Potency result was “inactive”.

As to `N#Cc1c(O)c2c(-c3ccc(-c4ccccc4O)cc3)csc2[nH]c1=O`, the Potency result was “inactive”.

For the compound `COc1cc(Nc2ncc(F)c(Nc3ccc4c(n3)N(COP(=O)(O)O)C(=O)C(C)(C)O4)n2)cc(OC)c1OC`, the Potency is 1.66 µM (active).

With `O=C(O)[C@H](Cc1c[nH]c2ccccc12)N1C(=O)c2ccccc2C1=O`, the Potency entry is “inactive”.

As to `Nc1nc(NCCNc2ncc(-n3ccnc3)c(-c3ccc(Cl)cc3Cl)n2)ccc1[N+](=O)[O-]`, the Potency was 5.26 µM (active).

Consider `C#Cc1cccc(Nc2ncnc3cc(OC)c(OCCCCCCC(=O)NO)cc23)c1`, for which the Potency is 2.35 µM (active).

`Cc1[nH]c2ccccc2c1CCNCc1ccc(C=CC(=O)NO)cc1`: the Potency was 0.235 µM (active).

In the case of `CC1(C)O[C@@H]2C[C@@H]3[C@H]4C[C@@H](F)C5=CC(=O)C=C[C@]5(C)[C@@]4(F)[C@@H](O)C[C@]3(C)[C@]2(C(=O)CO)O1`, the Potency entry was “inactive”.

Regarding `CC1(O)CC(c2nc(-c3ccc4ccc(-c5ccccc5)nc4c3)c3c(N)nccn23)C1` (stereo not given), the Potency is 0.148 µM (active).

Turning to `CCNC(=O)Nc1ccc2ncc(Nc3ccc(C)cc3)nc2n1`, the Potency is 4.69 µM (active).

As for `NC(=O)c1c(OCc2c(F)cc(Br)cc2F)nsc1NC(=O)NCCCCN1CCCC1`, the Potency is 26.4 µM (active).

In the case of `C[C@@H]1CN(CC(=O)Nc2ccc3c(c2)Cc2cccc(-c4cc(=O)cc(N5CCOCC5)o4)c2S3)C[C@H](C)O1`, the Potency is 13.2 µM (active).

For `Cn1c(=O)n(-c2ccc(C(C)(C)C#N)cc2)c2c3cc(-c4cnc5ccccc5c4)ccc3ncc21`, the Potency was 0.132 µM (active).

Consider `COc1cc(C)c(Sc2cnc(NC(=O)c3ccc(CNC(C)C(C)C)cc3)s2)cc1C(=O)N1CCN(C(C)=O)CC1` (stereo not given), for which the Potency is 4.18 µM (active).

For the compound `CCn1nnc2c(N3CCOCC3)nc(-c3ccc(NC(=O)Nc4ccc(C(=O)N5CCN(C)CC5)cc4)cc3)nc21`, the Potency was 0.0235 µM (active).

As for `COc1ccc(-n2nc(C(N)=O)c3c2C(=O)N(c2ccc(N4CCCCC4=O)cc2)CC3)cc1`, the Potency entry was “inactive”.

Turning to `COCCOc1ccc2c(c1)ncn2-c1ccc2cccc(N3CCC(N)CC3)c2n1`, the Potency was 10.5 µM (active).

Turning to `COc1cc(C(C)C)c2c(c1)S(=O)(=O)N(COc1cc(=O)n3cccc(OCCN4CCCCC4)c3n1)C2=O`, the Potency was 18.7 µM (active).

`C[C@]12CC[C@H](O)CC1=CCC1C2CC[C@]2(C)C(n3cnc4ccccc43)=CCC12` (stereo not given in full): the Potency result is “inactive”.

Consider `COC(=O)C1=C(C)NC(C)=C(C(=O)OCCN2CCN(C(c3ccccc3)c3ccccc3)CC2)C1c1cccc([N+](=O)[O-])c1` (stereo not given), for which the Potency entry is “inactive”.

For the compound `CNc1nccc(-c2cccnc2Oc2cc(C(=O)Nc3cccc(C(F)(F)F)c3)ccc2C)n1`, the Potency was 18.7 µM (active).

Turning to `COc1cc2c(NC3CCN(C(C)C)CC3)nc(C3CCCCC3)nc2cc1OCCCN1CCCC1`, the Potency is 8.33 µM (active).

Regarding `C=C1C(=CC=C2CCC[C@]3(C)[C@@H]([C@H](C)C=C[C@H](C)C(C)C)CC[C@@H]23)C[C@@H](O)C[C@@H]1O`, the Potency is 7.43 µM (active).

For `Cn1cc(-c2[nH]c3cc(NC(=O)[C@H](N)C4CCCCC4)cc4c3c2C=NNC4=O)cn1`, the Potency was 5.26 µM (active).

As to `C=CC(=O)Nc1cccc(Oc2nc(Nc3ccc(N4CCN(C)CC4)cc3OC)ncc2Cl)c1`, the Potency was 0.118 µM (active).

`CC(C)[C@H](C(=O)Nc1ccc(C(=O)NO)cc1)c1ccccc1`: the Potency was 1.48 µM (active).

Consider `C=CC(=O)Nc1cccc(Oc2nc(Nc3ccc(N4CCN(C)CC4)cc3)ncc2Cl)c1`, for which the Potency was 5.9 µM (active).

Consider `O=C(NCCCNc1nc(Nc2cccc(NC(=O)N3CCCC3)c2)ncc1I)c1cccs1`, for which the Potency was 5.26 µM (active).
